Here are results for six molecules from PubChem BioAssay (NCATS).

Experiment [1] in a line: AP1 Signaling Pathway (AID 357; active means well fitted curve in either direction with a large enough effect, not every such curve was filed as active;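 further: ME-180 reporter cells stimulated with EGF at its EC50 level; on the % scale 0 is the no-effect control and ±100 the full control effect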). The method, boiled down:
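Titration-series screen for positive or negative modulators of EC50 EGF-induced signaling in ME-180 cells carrying an AP-1-driven beta-lactamase reporter. After 5 hours at 37 degrees Celsius, CCF4 460nm/530nm emission ratio gave %Activity; AC50 values derived.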

For experiment [2], the target named is Cytochrome P450 1A2 (Homo sapiens) (UniProt P05177). As to the kind of experiment: p450-cyp1a2 (AID 410; calls by dose curve; further: potency means the concentration at half of the fitted maximal effect;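 on activity change, negative = inhibition: -100% = full effect of reference inhibitor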). The method, boiled down: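 Human CYP1A2 (20nM) demethylated Luciferin-ME at its Km (100uM) in 100mM KPO4. After 10 min compound preincubation, NADPH regeneration ran the reaction 60 min at room temperature. Luciferin was read by luminescence, normalized to 57 uM furafylline.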
Sequence of Cytochrome P450 1A2 (Homo sapiens) (P05177 whole entry, looked up): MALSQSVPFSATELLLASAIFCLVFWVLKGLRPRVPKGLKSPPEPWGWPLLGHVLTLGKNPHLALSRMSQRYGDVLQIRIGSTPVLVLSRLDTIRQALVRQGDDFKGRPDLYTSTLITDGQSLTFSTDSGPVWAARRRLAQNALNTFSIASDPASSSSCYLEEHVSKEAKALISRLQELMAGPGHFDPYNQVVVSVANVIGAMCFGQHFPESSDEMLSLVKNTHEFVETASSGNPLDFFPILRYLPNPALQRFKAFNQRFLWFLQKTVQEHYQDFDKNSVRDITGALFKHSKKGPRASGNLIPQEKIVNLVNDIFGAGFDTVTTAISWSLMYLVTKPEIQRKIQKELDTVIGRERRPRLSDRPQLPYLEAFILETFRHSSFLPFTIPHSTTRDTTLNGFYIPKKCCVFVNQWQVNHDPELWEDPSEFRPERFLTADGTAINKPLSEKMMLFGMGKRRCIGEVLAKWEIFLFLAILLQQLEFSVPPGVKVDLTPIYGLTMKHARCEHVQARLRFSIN

The nature of experiment [3]: NFAT Signaling Pathway (AID 444; active means well fitted curve in either direction with a large enough effect, not every such curve was filed as active;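 further: carbachol stimulus at about its EC50 of 1 µM final; on the % scale 0 is the no-effect control and ±100 the full control effect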). Conditions: Jurkat NFAT-bla M1, carbachol, beta-lactamase ratio, 5 h; at 17.2 µM (top of the series) unless noted. The method, boiled down: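 Jurkat cells with NFAT-driven β-lactamase reporter and co-expressed M1 receptor, stimulated with carbachol (final 1 uM, ~EC50), compound titration, 5 h at 37 °C. CCF4 loaded 1 h at RT; 460/530 nm ratio gave %activity and AC50.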

The nature of experiment [4]: Stat Signaling Pathway (AID 446; active means well fitted curve in either direction with a large enough effect, not every such curve was filed as active;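 further: ME-180 cervical cancer cells given 40 pM IL-6 alongside compound; SIE-controlled beta-lactamase reporter measured as 460/530 nm FRET emission ratio; on the % scale 0 is the no-effect control and ±100 the full control effect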). The method in brief:
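ME-180 SIE-bla cells; overnight plating; cpd + IL-6 40 pM, 5 h, 37 C; LiveBLAzer 2.5 h RT; 460/530 nm emission ratio. Normalized to 300 pM IL-6 and 125 nM JAK inhibitor controls.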

Experiment [5] has as its target Glucocorticoid receptor (Homo sapiens) (UniProt P04150). As to the kind of experiment: GR-EFC Redistribution (AID 451; calls by dose curve; further: potency means the concentration at half of the fitted maximal effect). The conditions noted are these: CHO-K1 GR-EFC translocation, beta-gal luminescence, 2 h. The method in brief:
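CHO-K1 cells expressing nuclear EA and GR-ED fragments of b-gal; compounds titrated up to 46 uM final, 2 h at 37 C. GR nuclear translocation read as complemented b-gal luminescence after 1 h RT detection.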

Experiment [6] has as its target Mitogen-activated protein kinase 10 (Mus musculus) (UniProt Q61831). Description: JNK3 AlphaScreen Assay (AID 530; active means well fitted curve in either direction with a large enough effect, not every such curve was filed as active;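 further: kinase came from lysate of stimulated human HepG2 cells; signal reports phosphorylation of biotinylated GST-cJun 1-79 at Ser73 with 10 µM ATP; on the % scale 0 is the no-effect control and ±100 the full control effect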). The method, boiled down: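 qHTS format: compounds tested as titrations against IL-1beta/TNF-alpha-activated HepG2 lysate JNK3 with biotin-GST-cJun substrate and 10 uM ATP at room temperature. Loss of anti-phospho-cJun AlphaScreen signal indicates inhibition.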

Experiment [7] deals with 3',5'-cyclic-AMP phosphodiesterase 4B (Homo sapiens) (UniProt Q07343). As to the kind of experiment: qHTS Assay for Inhibitors of PDE-IV (AID 607; active means well fitted activation curve with a large enough effect in the main read-out, with a control signal flat, not every such curve was filed as active; further: % of control where 0% means no effect). The method in brief:
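ACTOne HEK293 cells carry a modified cAMP-gated CNG channel and express endogenous PDE4; plated 1000 cells/well, compounds up to 22.9 uM final. Membrane-potential dye fluorescence (ex 535/em 590) was read; parental cells received 10 uM forskolin + 100 uM RO 20-1724.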

The nature of experiment [8]: qHTS Assay for Lipid Storage Modulators (AID 1519; calls by dose curve). The conditions noted are these: Drosophila S3 cells, BODIPY lipid droplet/cell ratio, laser cytometry, cells loaded with oleic acid; for activity change, negative = inhibition: at 25.7 µM (top of the series). The method, boiled down: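 Cells seeded at 5,000 per well were treated with compounds over a concentration series and loaded with oleic acid (400 uM, as added). Lipid droplet fluorescence (488 nm excitation, 500-530 nm channel) was read by laser-scanning cytometry and normalized to 20 uM Triacsin C.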

The target of experiment [9] is Ubiquitin carboxyl-terminal hydrolase 1 (Homo sapiens) (UniProt O94782). As to the kind of experiment: Inhibitors of USP1/UAF1: Pilot qHTS (AID 504865).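 Further: rhodamine fluorescence freed from ubiquitin-rhodamine substrate followed over time; top concentration of the series differs between compounds; on the % scale 0 is the no-effect control and ±100 the full control effect; nearly all actives have a fitted effect of over 35% in size.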 The method, boiled down: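 Enzyme-free wells gave the negative control, while test wells held 1nM USP1/UAF1 preincubated with compound for 15 min at room temperature. Ub-Rho at 150nM final started the reaction, and fluorescence at 480/540 nm was recorded kinetically.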
Sequence of Ubiquitin carboxyl-terminal hydrolase 1 (Homo sapiens) (O94782 whole entry, looked up): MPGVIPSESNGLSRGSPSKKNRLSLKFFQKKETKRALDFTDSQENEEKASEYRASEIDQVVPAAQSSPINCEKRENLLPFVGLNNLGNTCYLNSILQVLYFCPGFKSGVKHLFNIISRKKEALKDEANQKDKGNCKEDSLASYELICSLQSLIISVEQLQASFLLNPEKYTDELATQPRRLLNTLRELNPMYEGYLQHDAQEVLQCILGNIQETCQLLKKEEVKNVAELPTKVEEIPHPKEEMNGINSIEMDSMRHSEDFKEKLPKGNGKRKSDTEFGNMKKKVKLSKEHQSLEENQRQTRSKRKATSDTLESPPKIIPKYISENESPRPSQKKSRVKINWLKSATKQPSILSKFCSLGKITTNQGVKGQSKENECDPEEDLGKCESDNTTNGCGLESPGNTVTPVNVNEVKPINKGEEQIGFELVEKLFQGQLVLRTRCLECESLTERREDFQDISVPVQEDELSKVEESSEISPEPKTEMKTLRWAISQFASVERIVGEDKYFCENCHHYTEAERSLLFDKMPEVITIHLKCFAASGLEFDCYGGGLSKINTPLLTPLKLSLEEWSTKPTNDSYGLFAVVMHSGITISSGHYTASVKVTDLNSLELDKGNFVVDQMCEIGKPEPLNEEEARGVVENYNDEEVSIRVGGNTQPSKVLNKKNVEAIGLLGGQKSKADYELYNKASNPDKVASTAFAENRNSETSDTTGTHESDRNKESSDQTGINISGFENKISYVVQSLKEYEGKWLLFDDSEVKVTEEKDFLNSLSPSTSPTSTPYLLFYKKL

In experiment [10] the target is Glucocorticoid receptor (Homo sapiens) (UniProt P04150). As to the kind of experiment: GR-GFP Redistribution (AID 450;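 active means compounds whose dose series gives a full or clear partial fitted curve of increased nuclear translocation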; further: potency means the concentration at half of the fitted maximal effect). Conditions: U2OS GR-GFP nuclear translocation, laser cytometry, 2 h.
Sequence of Glucocorticoid receptor (Homo sapiens) (P04150 whole entry, looked up, the tested form may be a part): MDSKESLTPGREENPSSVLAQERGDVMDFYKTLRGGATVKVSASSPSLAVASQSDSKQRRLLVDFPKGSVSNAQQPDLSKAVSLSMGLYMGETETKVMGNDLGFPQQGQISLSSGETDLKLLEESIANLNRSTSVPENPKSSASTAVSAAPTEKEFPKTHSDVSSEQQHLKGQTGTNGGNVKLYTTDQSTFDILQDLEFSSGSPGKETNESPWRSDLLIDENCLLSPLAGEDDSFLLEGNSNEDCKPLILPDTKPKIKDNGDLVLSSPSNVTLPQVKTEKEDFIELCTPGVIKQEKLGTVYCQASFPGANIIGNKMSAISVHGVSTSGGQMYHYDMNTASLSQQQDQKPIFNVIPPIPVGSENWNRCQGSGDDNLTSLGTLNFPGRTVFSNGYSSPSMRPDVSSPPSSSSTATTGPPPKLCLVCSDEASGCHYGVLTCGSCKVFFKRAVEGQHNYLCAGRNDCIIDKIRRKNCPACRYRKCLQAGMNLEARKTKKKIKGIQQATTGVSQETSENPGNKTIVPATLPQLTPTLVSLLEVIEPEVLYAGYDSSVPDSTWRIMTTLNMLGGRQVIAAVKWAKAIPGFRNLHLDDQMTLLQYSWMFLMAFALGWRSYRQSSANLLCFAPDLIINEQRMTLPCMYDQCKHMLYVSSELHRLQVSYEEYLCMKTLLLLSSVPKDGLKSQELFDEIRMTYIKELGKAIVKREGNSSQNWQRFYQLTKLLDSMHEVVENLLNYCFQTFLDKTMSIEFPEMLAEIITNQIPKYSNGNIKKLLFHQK
The target of experiment [11] is Luciferin 4-monooxygenase (Photinus pyralis) (UniProt P08659). As to the kind of experiment: Biochemical firefly luciferase enzyme assay for NPC (AID 624030).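 Further: purified P. pyralis luciferase at 10 nM with luciferin and ATP substrate; 0% = DMSO and -100% = full luciferase inhibition by PTC124 control; nearly all actives have a fitted effect of over 70% in size.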 The method in brief:
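Purified P. pyralis luciferase at 10 nM in 50 mM Tris Acetate (final), luminescence read within 5 minutes of enzyme addition to compounds. Activity normalised to PTC124 versus DMSO; concentration-response curves classed by r2, magnitude and activity.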

The nature of experiment [12]: S16 Schwann cell viability assay (CellTiter-Glo assay) (AID 624031).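 Further: cellular ATP luminescence as a viability measure; plate controls were DMSO-treated cells for no effect and cell-free wells for full effect; nearly all actives have a fitted effect of over 70% in size.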 The method, boiled down:
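Native S16 rat Schwann cells, 500-750 cells/well in DMEM with 10% FBS, dosed with compound after overnight culture and incubated 24h at 37 degree Celsius/5% CO2. Viability by CellTiter-Glo luminescence; % activity normalized to no-cell wells and DMSO-treated cells.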

Experiment [13] in a line: qHTS profiling for inhibitors of Plasmodium falciparum proliferation (AID 504749).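 Further: 0% = DMSO vehicle and full inhibition = artemisinin control; nearly all actives have a fitted effect of over 60% in size.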 The conditions noted are these: P. falciparum in erythrocytes, SYBR Green DNA, 72 h. The method, boiled down:
(§1)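 Readout was DNA-dye fluorescence from lysed cultures, ex 485/em 535 nm. Parasitized red cells had grown 72 h with compound; data scaled between 0.29 uM artemisinin and DMSO wells and corrected using vehicle-only plates.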

In a further experiment the test system is C2A. The description is as above. The conditions noted are these: P. falciparum in erythrocytes, SYBR Green DNA, 72 h; series mostly up to 12.8 µM. The method in brief:
as §1

A further experiment has as its system CP191. The description is as above. The conditions noted are these: P. falciparum in erythrocytes, SYBR Green DNA, 72 h; series mostly up to 12.8 µM. The method in brief:
as §1

For a further experiment, the system named is CP256. The description is as above. Conditions: P. falciparum in erythrocytes, SYBR Green DNA, 72 h; series mostly up to 12.8 µM. The method, boiled down: as §1
A further experiment concerns CP262. Described as above. Conditions: P. falciparum in erythrocytes, SYBR Green DNA, 72 h; series mostly up to 12.8 µM. The method in brief: as §1
A further experiment has as its system CP268. The experiment is described as above. Conditions: P. falciparum in erythrocytes, SYBR Green DNA, 72 h; series mostly up to 12.8 µM. The method, boiled down: as §1
In the next experiment the test system is JCK. The experiment is described as above. Conditions: P. falciparum in erythrocytes, SYBR Green DNA, 72 h; series mostly up to 12.8 µM. The method, boiled down:
as §1

For another experiment, the system named is SC27B. The experiment is described as above. The conditions noted are these: P. falciparum in erythrocytes, SYBR Green DNA, 72 h; series mostly up to 12.8 µM. The method, boiled down:
as §1

Setting [14] is: measured here: cell count channel max response.
[15] abbreviates: measured here: lipid channel max response.
The mark [16] stands for this setting: at 12.8 µM (top of the series), parasite line A.
Setting [17] is: at 12.8 µM (top of the series), parasite line B.

Records with an inconclusive call do not appear. Active and inactive are the calls of the source. Unless noted, the call rests on the fitted dose curve; in most records, active means well fitted curve in the direction sought with a large enough effect; inconclusive means small, poorly fitted or top-dose-only effect, or another doubt; inactive means no such curve, though single readings can be large; an effect the other way counts as inactive or inconclusive. Bounds are passed on as bounds.

Sequence of 3',5'-cyclic-AMP phosphodiesterase 4B (Homo sapiens) (Q07343 whole entry, looked up): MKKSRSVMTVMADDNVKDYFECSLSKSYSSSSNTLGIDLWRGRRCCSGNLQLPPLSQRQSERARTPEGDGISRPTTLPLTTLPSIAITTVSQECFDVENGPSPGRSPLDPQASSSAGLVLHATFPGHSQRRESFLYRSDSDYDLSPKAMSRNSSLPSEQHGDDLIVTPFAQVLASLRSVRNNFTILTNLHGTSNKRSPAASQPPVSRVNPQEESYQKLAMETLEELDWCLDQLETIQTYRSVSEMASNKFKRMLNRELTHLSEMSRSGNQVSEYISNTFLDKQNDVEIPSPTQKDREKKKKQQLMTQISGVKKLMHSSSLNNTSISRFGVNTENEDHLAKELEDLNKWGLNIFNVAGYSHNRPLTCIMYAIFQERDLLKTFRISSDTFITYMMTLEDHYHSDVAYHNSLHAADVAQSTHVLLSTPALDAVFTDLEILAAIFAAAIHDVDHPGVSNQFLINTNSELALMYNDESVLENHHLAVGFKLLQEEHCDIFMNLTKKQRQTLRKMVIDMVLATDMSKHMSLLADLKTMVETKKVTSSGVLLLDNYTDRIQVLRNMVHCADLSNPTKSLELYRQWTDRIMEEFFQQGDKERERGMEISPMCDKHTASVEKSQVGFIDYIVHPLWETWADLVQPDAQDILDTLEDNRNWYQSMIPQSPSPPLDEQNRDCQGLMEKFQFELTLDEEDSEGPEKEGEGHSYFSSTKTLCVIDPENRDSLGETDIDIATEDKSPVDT
Sequence of Luciferin 4-monooxygenase (Photinus pyralis) (P08659 whole entry, looked up): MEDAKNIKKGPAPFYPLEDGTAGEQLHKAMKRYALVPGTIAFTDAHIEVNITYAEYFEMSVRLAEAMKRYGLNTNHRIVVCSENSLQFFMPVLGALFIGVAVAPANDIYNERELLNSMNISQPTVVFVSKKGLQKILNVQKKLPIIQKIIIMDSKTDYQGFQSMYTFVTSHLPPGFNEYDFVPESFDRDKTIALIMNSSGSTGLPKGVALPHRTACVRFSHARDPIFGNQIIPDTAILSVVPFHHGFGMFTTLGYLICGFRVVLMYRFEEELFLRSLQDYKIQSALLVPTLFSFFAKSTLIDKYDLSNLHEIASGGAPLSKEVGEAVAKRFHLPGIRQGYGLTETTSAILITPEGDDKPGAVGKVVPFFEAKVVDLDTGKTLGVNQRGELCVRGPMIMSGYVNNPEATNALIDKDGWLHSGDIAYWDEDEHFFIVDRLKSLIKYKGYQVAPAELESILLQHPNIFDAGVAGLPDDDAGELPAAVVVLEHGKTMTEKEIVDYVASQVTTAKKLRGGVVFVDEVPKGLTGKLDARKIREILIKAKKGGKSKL

Consider `C[C@@H]1CCc2cc(F)cc3c(=O)c(C(=O)O)cn1c23`, for which the molecule was classed as inactive in [1], in [4] and in experiment [7]. The Potency in experiment [2] is 12.6 µM (active); in experiment [5] it was > 20.6 µM (inactive). In addition, the activity change, negative = inhibition in experiment [3] was 7.91% (inactive); in [8], -0.0799% (inactive). The Potency entry in [6] and in experiment [9] was “inactive” each time. For the same molecule, the max response is -3% in experiment [8] (setting [14]) and -1.83% in experiment [8] (setting [15]).
For `NC(=O)N/N=C\c1ccc([N+](=O)[O-])o1`, the molecule was classed as inactive in [1], in experiment [4] and in [7]. For the same molecule, the values for the Potency in experiment [2], in experiment [10] and in experiment [5] were 12.6 µM (active), > 20.6 µM (inactive) and > 20.6 µM (inactive), respectively. In addition, the activity change, negative = inhibition in experiment [3] is -5.34% (inactive); in experiment [8], 0.117% (inactive). For the same molecule, the Potency result in experiment [6] and in experiment [9] was “inactive” in each case. In addition, the max response in experiment [8] (setting [14]) is -2.81%; in experiment [8] (setting [15]), -1.91%.
For `COc1cc2nc(N3CCN(C(=O)[C@@H]4CCCO4)CC3)nc(N)c2cc1OC`, the call in experiment [1], in [4], in experiment [7] and in experiment [12] was inactive. Besides, the Potency entry (in experiment [2]; in experiment [6]; in experiment [9]; in experiment [11]; in the experiment with C2A; in the experiment on CP191) was “inactive” throughout. Further, the Potency entry in the experiment on CP256, in the experiment with CP262, in the experiment with CP268, in the experiment on JCK and in the experiment with SC27B was “inactive” each time. Besides, the figures for the activity change, negative = inhibition in experiment [3] and in [8] were 12.6% (inactive) and 2.61% (inactive), respectively. For the same molecule, the Potency in experiment [5] was > 20.6 µM (inactive). The max response in experiment [8] (setting [14]) is -3.95%; in experiment [8] (setting [15]), -0.955%. Further, the activity, negative = inhibition in experiment [13] (at 28.7 µM (top of the series), parasite line A) is 10.8% (inactive); in experiment [13] (at 28.7 µM (top of the series), parasite line B), 8.54% (inactive).
With `COc1ccc2c3c([nH]c2c1)[C@@H]1C[C@@H]2[C@@H](C[C@H](O)[C@H](OC)[C@H]2C(=O)O)CN1CC3`, the result in experiment [1], in experiment [4] and in [7] was inactive. In addition, the Potency result in experiment [2], in [6] and in experiment [9] was “inactive” throughout. Also, the activity change, negative = inhibition in experiment [3] was -14.4% (inactive); in experiment [8], -2.35% (inactive). Moreover, the Potency in experiment [10] and in experiment [5] was > 20.6 µM (inactive) each time. Further, the max response is -18.6% in experiment [8] (setting [14]) and -20% in experiment [8] (setting [15]).
Turning to `CC(=O)C[C@H](c1ccc([N+](=O)[O-])cc1)c1c(O)c2ccccc2oc1=O`, the call in [1], in [4], in experiment [7] and in [12] was inactive. Also, the Potency result (in experiment [2]; in experiment [6]; in [9]; in [11]; with C2A; in the experiment with CP191) was “inactive” throughout. Besides, the Potency result with CP256, with CP262, with CP268, in the experiment with JCK and in the experiment with SC27B was “inactive” throughout. Further, the activity change, negative = inhibition is -1.36% (inactive) in experiment [3] and 3.15% (inactive) in [8]. Moreover, the max response is -11.4% in [8] (setting [14]) and -10.7% in experiment [8] (setting [15]). For the same molecule, the results for the activity, negative = inhibition in [13] (setting [16]) and in [13] (setting [17]) were 7.55% (inactive) and 3.6% (inactive), respectively.
On to `NS(=O)(=O)c1cc2c(cc1Cl)N[C@@H](C(Cl)Cl)NS2(=O)=O`, for which the molecule was called inactive in experiment [1], in experiment [4], in [7] and in experiment [12]. For the same molecule, the Potency entry (in [2]; in experiment [6]; in experiment [9]; in experiment [11]; in the experiment with C2A; with CP191) was “inactive” throughout. Further, the Potency result in the experiment with CP256, with CP262, in the experiment on CP268, with JCK and in the experiment with SC27B was “inactive” throughout. Also, the results for the activity change, negative = inhibition in experiment [3] and in [8] were -8.61% (inactive) and -2.63% (inactive), respectively. The max response in experiment [8] (setting [14]) and in experiment [8] (setting [15]) was -19.9% in each case. Moreover, the activity, negative = inhibition in experiment [13] (setting [16]) was -8.3% (inactive); in [13] (setting [17]), 4.19% (inactive).
